This is an account of results in the supplement of paper PMC6555819.

In the first assay the test system is PPARg:RXRa 30nM:10nM, anti-RXR (NR concentration 30 nM, RXRa partner concentration 10 nM). Kind of assay: PBM binding z-score (relative to random genomic background probes); higher = stronger binding; sequences stand for … in GC…GCGATTGACAGCGTAGAATGAAGG
The procedure, abridged:
(§1)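 Each nuclear receptor dimer, without ligand, was incubated for 1 h on custom Agilent 4×180K protein-binding microarrays. Binding was detected with antibodies against each partner (one per run), and scanned fluorescence was regression-normalized. The binding z-scores are referenced to random human genomic background probes.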
With TCGAGTAGGTTAGGGGCATTCACAATGGCGTCGA, the PBM binding z-score was 1.59.

Consider TCAAATAGGTAAACAGGTGAAAGTCCGTAAGTTA, for which the PBM binding z-score is 4.64.

Take CTACCAAGGTGAACAAGGTCGGTGATTACTATTC: the PBM binding z-score was -0.269.

GCATATAGGTAATACAAGGTGAATGTCCGATTGT: the PBM binding z-score is 0.382.

Turning to CATCAAAGTTCAAGGTAACGTAACAGAAAGCAGC, the PBM binding z-score is 1.71.

In turn, ATATGTAGGTTAGCTGGGATCATTCAGACTAGGC had a PBM binding z-score of 0.999.

For ACTTACGGTTCAACGAGGTTATAGCACGCGTATA, the PBM binding z-score was determined as 0.521.

For CCTACTCGGCCAAAGGTCATTGATTCCAATGCTC, the PBM binding z-score was found to be 8.85.

In the case of CCTAGTTGGTCAGGAGGTGACACACCGGATATGA, the PBM binding z-score worked out at 0.0174.

Regarding TGACCAAGGTGAAGGTCGTTGATCCCTCTGTAGA, the PBM binding z-score amounted to 0.953.

With GGAACGAGGGCATACGAGTTGATAGCATGGCGAT, the PBM binding z-score worked out at 0.135.

Turning to TCTATTAGTTGAAGGGCGACCGACGAGTCCGTTT, the PBM binding z-score came out at 3.99.

The sequence TCTTGTAGATCAAGCAGGTTGAGAAAGCCTGAGT came in with a PBM binding z-score of 2.32.

ACAGACAGGTGATGAATGTAACTCAGGCTATCAT returned a PBM binding z-score of 0.338.

Regarding AGAATGAGGTTACCACAGATCAGGGAAACGCTTG, the PBM binding z-score is 1.11.

Sequence ACAGACAGGTGAGGAAGGTAACTCAGGCTATCAT returned a PBM binding z-score of 0.0158.

Regarding GATACAGGGTCAAGCCCAGAGTACGCGTATTGAT, the PBM binding z-score is 2.34.

CCTTACGGGTCAAGGCTATAGCACGGGTGGTACG: the PBM binding z-score turned out to be 1.45.

As to CCTAGTTGGTCAGTAGGTCACACACCGGATATGA, the PBM binding z-score came to 2.18.

Take AATCGGAGGACAAAGGTCAGAGCTACGCCAGTGA: the PBM binding z-score worked out at 6.45.

Sequence CAAACTAGGTCAAGAGGACAAAGTCCGCTTCCCG yielded a PBM binding z-score of 4.57.

On to CCTAGCAGGCCAGGGTCATTCAAGCATTTCGCTT, for which the PBM binding z-score was -0.631.

CCTCCTGGGCCAAGGTCATTGATCAGTCAAAGCA had a PBM binding z-score of 0.457.

ATCTCTGGGTAAAGTTCAGTGAAAGATCGATAGA showed a PBM binding z-score of 3.21.

CTCGAAAGGTTGTGCTCAGGTGAGTATACCAAAC: the PBM binding z-score was -0.567.

For ATCGAAAGGTCGTGAGGTGAGTATTCAGAAAGGC, the PBM binding z-score came out at 1.5.

On to AGAATGAGGTTACCAACGATCAGGGAAACGCTTG, for which the PBM binding z-score was found to be 0.844.

TCATCTAGGTAAAAGGTGAAAGTCGGTGTGGTAA: the PBM binding z-score amounted to 8.75.

For the sequence TCTAGCAGGCCAGAGGGTCTCTCAAGAGGTACGG, the PBM binding z-score is 1.38.

With CAAACTAGGTCACCGGAAGGTCACAGTCCGCATG, the PBM binding z-score stood at 6.06.

As to ATCTCTAGGAAAAAGTTCAGTGAATCCCGAGGAT, the PBM binding z-score worked out at 1.41.

Turning to TCTAGTTGGTTAAAGGTCACACACTCGAAATGCG, the PBM binding z-score was 8.96.

Turning to CGTCGAAGGTCAAGGTCAGTGAAAGAGACTCGAA, the PBM binding z-score worked out at 2.48.

Sequence CCGACTGGGGCAAGGTTACCAGAACGCACAGCCA returned a PBM binding z-score of 0.792.

For TCTTGTAGATCAAAGGTGAAGAAAGCCGAAGCCT, the PBM binding z-score was determined as 7.36.

For the sequence ATATGTAGGTTAGCTGGGGTCATTCGGACTAGGC, the PBM binding z-score worked out at 3.

For the sequence TCTCGGAGGACTCGAAGGTCAGAGCTTTCCAGAG, the PBM binding z-score turned out to be 2.

For the sequence CCGAGTAGGTGATGGGGCATTCAGGCAACGGTGA, the PBM binding z-score was 2.46.

The sequence TCGAGTAGGGTAGGGGCATTCAGAATGGCGTCGA registered a PBM binding z-score of 1.02.

As to TCATATACGTAAAAGGTGAAAGTCGGTGTGGTAA, the PBM binding z-score stood at 4.6.

Another assay has as its system PPARg:RXRa 90nM:30nM, anti-RXR (NR concentration 90 nM, RXRa partner concentration 30 nM). Described as above. The procedure, abridged:
as §1
Take TCGAGTAGGTTAGGGGCATTCACAATGGCGTCGA: the PBM binding z-score is 1.94.

In turn, TCAAATAGGTAAACAGGTGAAAGTCCGTAAGTTA registered a PBM binding z-score of 4.28.

In the case of CTACCAAGGTGAACAAGGTCGGTGATTACTATTC, the PBM binding z-score was 0.288.

Take GCATATAGGTAATACAAGGTGAATGTCCGATTGT: the PBM binding z-score was 0.743.

The sequence CATCAAAGTTCAAGGTAACGTAACAGAAAGCAGC displayed a PBM binding z-score of 2.82.

For the sequence ATATGTAGGTTAGCTGGGATCATTCAGACTAGGC, the PBM binding z-score was 1.85.

With ACTTACGGTTCAACGAGGTTATAGCACGCGTATA, the PBM binding z-score was 1.03.

As for CCTACTCGGCCAAAGGTCATTGATTCCAATGCTC, the PBM binding z-score was 9.61.

The sequence CCTAGTTGGTCAGGAGGTGACACACCGGATATGA showed a PBM binding z-score of 0.666.

Turning to TGACCAAGGTGAAGGTCGTTGATCCCTCTGTAGA, the PBM binding z-score is 2.49.

GGAACGAGGGCATACGAGTTGATAGCATGGCGAT registered a PBM binding z-score of 0.26.

Turning to TCTATTAGTTGAAGGGCGACCGACGAGTCCGTTT, the PBM binding z-score was determined as 2.9.

TCTTGTAGATCAAGCAGGTTGAGAAAGCCTGAGT showed a PBM binding z-score of 1.66.

For the sequence ACAGACAGGTGATGAATGTAACTCAGGCTATCAT, the PBM binding z-score was -0.0676.

As for AGAATGAGGTTACCACAGATCAGGGAAACGCTTG, the PBM binding z-score came to 1.73.

Sequence ACAGACAGGTGAGGAAGGTAACTCAGGCTATCAT registered a PBM binding z-score of -0.414.

The sequence GATACAGGGTCAAGCCCAGAGTACGCGTATTGAT yielded a PBM binding z-score of 4.41.

Turning to CCTTACGGGTCAAGGCTATAGCACGGGTGGTACG, the PBM binding z-score came to 2.99.

CCTAGTTGGTCAGTAGGTCACACACCGGATATGA came in with a PBM binding z-score of 3.85.

In turn, AATCGGAGGACAAAGGTCAGAGCTACGCCAGTGA showed a PBM binding z-score of 7.59.

In the case of CAAACTAGGTCAAGAGGACAAAGTCCGCTTCCCG, the PBM binding z-score stood at 6.62.

CCTAGCAGGCCAGGGTCATTCAAGCATTTCGCTT returned a PBM binding z-score of 0.991.

The sequence CCTCCTGGGCCAAGGTCATTGATCAGTCAAAGCA displayed a PBM binding z-score of 1.75.

ATCTCTGGGTAAAGTTCAGTGAAAGATCGATAGA had a PBM binding z-score of 4.78.

In the case of CTCGAAAGGTTGTGCTCAGGTGAGTATACCAAAC, the PBM binding z-score stood at 0.171.

As for ATCGAAAGGTCGTGAGGTGAGTATTCAGAAAGGC, the PBM binding z-score came to 2.96.

In turn, AGAATGAGGTTACCAACGATCAGGGAAACGCTTG displayed a PBM binding z-score of 1.7.

Take TCATCTAGGTAAAAGGTGAAAGTCGGTGTGGTAA: the PBM binding z-score turned out to be 10.8.

TCTAGCAGGCCAGAGGGTCTCTCAAGAGGTACGG came in with a PBM binding z-score of 1.06.

As for CAAACTAGGTCACCGGAAGGTCACAGTCCGCATG, the PBM binding z-score was 7.55.

The sequence ATCTCTAGGAAAAAGTTCAGTGAATCCCGAGGAT returned a PBM binding z-score of 2.47.

TCTAGTTGGTTAAAGGTCACACACTCGAAATGCG gave a PBM binding z-score of 9.31.

CGTCGAAGGTCAAGGTCAGTGAAAGAGACTCGAA came in with a PBM binding z-score of 5.24.

On to CCGACTGGGGCAAGGTTACCAGAACGCACAGCCA, for which the PBM binding z-score is 2.68.

For TCTTGTAGATCAAAGGTGAAGAAAGCCGAAGCCT, the PBM binding z-score amounted to 9.05.

For ATATGTAGGTTAGCTGGGGTCATTCGGACTAGGC, the PBM binding z-score is 4.4.

As for TCTCGGAGGACTCGAAGGTCAGAGCTTTCCAGAG, the PBM binding z-score was found to be 1.38.

The sequence CCGAGTAGGTGATGGGGCATTCAGGCAACGGTGA yielded a PBM binding z-score of 4.61.

Take TCGAGTAGGGTAGGGGCATTCAGAATGGCGTCGA: the PBM binding z-score is 1.4.

In turn, TCATATACGTAAAAGGTGAAAGTCGGTGTGGTAA displayed a PBM binding z-score of 4.19.
